Experimental data reported in PMC4336329 (PLoS ONE, 2015).
The whole screen tested about 310,000 compounds, of which about 14,000 (4.5%) showed an effect of 50% or more. Effects have a minus sign here. This excerpt belongs to a sample that is enriched for strong results.

Target: human ether-à-go-go-related gene (hERG) potassium channel (human, UniProt Q12809)
Test: primary screen, population patch clamp on CHO cells stably expressing hERG; higher = less effect of the substance
Method: Briefly, Chinese hamster ovary (CHO) cells stably expressing the hERG channel were dislodged from tissue culture flasks and dispensed into PPC plates. […] During the recording, background leak currents were estimated by a 100 ms step to -80 mV from an initial holding potential of -70 mV and subtracted from the subsequent current measurement. The campaign was conducted in two phases using slight differences in recording protocol. In the first phase, the initial voltage pulse used a 100 ms step to -30 mV from a holding potential of -70 mV, a 2 s conditioning step to +25 mV, and a 2 s test step to -30 mV. During the second phase of the screen, the potential during the conditioning step was raised to +45 mV. In both phases of the campaign, a secondary voltage pulse was applied using the same parameters as the second phase initial pulse. The initial and secondary pulses were applied in the absence of compound, and upon application of 1 μM and 10 μM test concentrations. […]
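Further: peak tail current of the secondary pulse compared with the same well before compound.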

Chain of human ether-à-go-go-related gene (hERG) potassium channel (Q12809 whole entry, looked up): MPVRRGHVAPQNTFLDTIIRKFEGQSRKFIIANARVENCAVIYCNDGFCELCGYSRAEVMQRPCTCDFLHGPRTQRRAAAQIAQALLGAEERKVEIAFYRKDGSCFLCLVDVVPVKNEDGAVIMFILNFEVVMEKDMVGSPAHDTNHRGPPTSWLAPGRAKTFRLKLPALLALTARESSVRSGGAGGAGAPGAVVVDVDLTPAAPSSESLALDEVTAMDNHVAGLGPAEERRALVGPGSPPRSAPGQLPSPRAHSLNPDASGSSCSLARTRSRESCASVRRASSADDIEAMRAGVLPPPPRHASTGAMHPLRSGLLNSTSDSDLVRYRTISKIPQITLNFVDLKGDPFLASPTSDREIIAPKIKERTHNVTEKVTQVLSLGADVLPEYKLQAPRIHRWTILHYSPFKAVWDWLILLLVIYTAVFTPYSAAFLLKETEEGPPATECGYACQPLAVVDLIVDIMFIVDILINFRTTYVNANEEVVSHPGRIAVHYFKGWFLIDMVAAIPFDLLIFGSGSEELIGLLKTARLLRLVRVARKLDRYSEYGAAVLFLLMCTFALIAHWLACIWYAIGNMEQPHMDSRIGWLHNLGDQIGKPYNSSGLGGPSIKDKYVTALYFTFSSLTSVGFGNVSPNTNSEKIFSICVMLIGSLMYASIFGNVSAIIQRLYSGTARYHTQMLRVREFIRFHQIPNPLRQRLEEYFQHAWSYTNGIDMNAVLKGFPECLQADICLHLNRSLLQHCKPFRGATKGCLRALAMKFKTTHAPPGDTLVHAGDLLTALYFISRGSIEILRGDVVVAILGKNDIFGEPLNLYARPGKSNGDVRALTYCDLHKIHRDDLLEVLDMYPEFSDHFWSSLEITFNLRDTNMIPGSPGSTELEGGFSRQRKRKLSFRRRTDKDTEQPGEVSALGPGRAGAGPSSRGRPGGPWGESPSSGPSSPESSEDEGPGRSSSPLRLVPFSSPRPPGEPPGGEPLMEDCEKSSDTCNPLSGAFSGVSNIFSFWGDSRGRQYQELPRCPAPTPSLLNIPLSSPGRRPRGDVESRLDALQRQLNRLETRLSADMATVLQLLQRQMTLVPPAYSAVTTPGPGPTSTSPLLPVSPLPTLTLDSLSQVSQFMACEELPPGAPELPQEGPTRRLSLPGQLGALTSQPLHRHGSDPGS

Row | SMILES | hERG current change (%, negative = inhibition) at 10uM
1 | Cc1ccc(S(=O)(=O)N2CCCCC2C(=O)N2CCN(C)CC2)cc1 (stereo not drawn) | 18.1%
2 | CN(CC(=O)Nc1ccc(C#N)cc1)Cc1ccc(Cl)cc1 | -68.6%
3 | COc1cccc(C(=O)N2CCN(C(=O)c3cccc(F)c3)CC2)c1 | -0.0938%
4 | COc1ccc2cc(C(=O)C3CCCN(Cc4cccc(C)n4)C3)ccc2c1 (stereo not drawn) | -66.5%
5 | O=C(NNC(=S)NC(=O)c1ccccc1[N+](=O)[O-])c1ccccc1Cl | 6.38%
6 | O=C(CCc1nc2ccccc2c(=O)[nH]1)NC1CCN(Cc2ccccc2)CC1 | -0.782%
7 | CCCNC(=S)N1CCN(c2nc(C)nc3sc4c(c23)CCCC4)CC1 | -31.5%
8 | COc1ccc(NC(=O)CSc2n[nH]c(-c3ccco3)n2)cc1 | -2.42%
9 | CCCCOC(=O)CCCc1ccc([N+](=O)[O-])cc1[N+](=O)[O-] | -52%
10 | COc1ccc(N(C(=O)c2ccc(S(=O)(=O)N3CCCC3)cc2)C2C=CS(=O)(=O)C2)cc1 (stereo not drawn) | -31.9%
11 | Brc1ccccc1CN1CCN(Cc2c[nH]c3ccccc23)CC1.O=C(O)C(=O)O | -20.1%
12 | Cc1ccc(NC(=O)CSc2nnc(-c3ccccn3)n2N)cc1F | -48.5%
13 | O=C(c1cccc(S(=O)(=O)N2CCOCC2)c1)N(CCc1ccccc1)Cc1ccccc1 | -55.4%
14 | CC1CN(C(=O)CCC(=O)NCc2ccccc2)c2ccccc2O1 (stereo not drawn) | 0.256%
15 | COc1ccccc1Nc1nc(N)nc(CSc2ncccn2)n1 | -24.2%
16 | O=C(Nc1cccnc1)c1ccc([N+](=O)[O-])s1 | -20.1%
17 | O=C(NCCO)/C(=C\c1cccc([N+](=O)[O-])c1)NC(=O)c1ccco1 | 6.73%
18 | CCCN1C2CCCC1CC(NC(=O)Nc1cccc(C(C)=O)c1)C2 (stereo not drawn) | -5.62%
19 | CCN1CCN(C(=O)c2cc3c(s2)-c2ccccc2S(=O)(=O)C3)CC1 | -11.2%

Row | SMILES | hERG current change (%, negative = inhibition) at 10uM
20 | CC(=O)Nc1ccc(NS(=O)(=O)c2cc(Cl)ccc2Cl)cc1 | -14.8%
21 | CCOC(=O)c1ccc(NC(=S)N(CCCN2CCCC(C)C2)Cc2ccco2)cc1 (stereo not drawn) | -70.9%
22 | COc1ccc(/C=C/c2cc(C(F)(F)F)on2)cc1 | 16.4%
23 | CCc1cccc(CC)c1NC(=O)CN1C2CCCC1CC(NC(=O)Nc1cccc(OC)c1)C2 (stereo not drawn) | -7.7%
24 | COCCN(Cc1ccccc1)C(=S)Nc1ccc(Cl)cc1 | 11.1%
25 | O=S(=O)(c1ccccc1)N1CCCCC1c1cccnc1 (stereo not drawn) | 2.3%
26 | O=C(CCN1C(=O)c2ccccc2C1=O)NCc1ccc(Cl)cc1 | -16.9%
27 | Cl.O=C(CCN1CCN(CCO)CC1)Nc1ccc(C2CCCC2)cc1 | -43%
28 | COc1cc2cc(CN(CCc3ccccc3C)C(=S)NCCCN3CCOCC3)c(=O)[nH]c2cc1OC | -38.4%
29 | Cc1c(C(=O)N2CCN(c3ccc([N+](=O)[O-])cc3)CC2)sc2ncn(CC(=O)N3CCOCC3)c(=O)c12 | -62.2%
30 | COc1cc(OC)c2c(-c3ccccc3)cc(=O)oc2c1C(CCN1CCCCC1)c1ccc2c(c1)OCO2 (stereo not drawn) | -53.2%
31 | COc1ccc(CN2CCOCCOCCOCCOCCOCC2)cc1 | -20.7%
32 | CCc1cc(CNC(=O)c2cccc(OC3CCN(S(C)(=O)=O)CC3)c2)on1 | -70.3%
33 | CCOC(=O)C(NC(C)=O)C(=O)Nc1ccc(C)cc1C (stereo not drawn) | 15.7%
34 | CC(C)c1nc2sc3c(c2c(=O)[nH]1)CC(C)(C)OC3 | 17.7%
35 | CCN(CC)C(=O)CSc1nc2c(sc(=S)n2CC)c(=O)n1-c1ccccc1 | -66.9%
36 | O=C1N=C(N2CCOCC2)S/C1=C\c1ccc(-c2ccccc2Cl)o1 | -15.3%
37 | COCCn1nnnc1C(c1ccc(Cl)cc1)N1CCN(C(=O)c2ccco2)CC1.Cl (stereo not drawn) | -22.4%
38 | CC(NC1CCCCC1)C(=O)NN=C(c1ccccc1)c1ccccc1 (stereo not drawn) | -32.1%

Row | SMILES | hERG current change (%, negative = inhibition) at 10uM
39 | Clc1ccc(-c2nnc(SCc3cn4ccsc4n3)n2CC2CCCO2)cc1 (stereo not drawn) | -29.2%
40 | Cc1cccc(-c2ncc(CN3CCCC(CO)(Cc4cccc(Cl)c4)C3)cn2)c1 (stereo not drawn) | -20.6%
41 | O=C(Cn1ncn2c(cc3ccccc32)c1=O)NCCC1=CCCCC1 | 7.76%
42 | Cc1ccc(C(=O)C(C)OC(=O)CN2C(=O)NC3(CCCC3)C2=O)cc1C (stereo not drawn) | 9.76%
43 | Cc1cc(C)c(C)c(S(=O)(=O)N2CCC(C(=O)NCC(c3ccccc3)N(C)C)CC2)c1C (stereo not drawn) | -48.9%
44 | Cc1cccc(C)c1NS(=O)(=O)c1ccc(NC(=O)c2ccc(Cl)c([N+](=O)[O-])c2)cc1 | 13.9%
45 | CCC/C(=N\NC(=O)C1CC1)c1ccccc1 | -2.21%
46 | COc1ccc(OC)c(NC(=O)C2C(C(=O)O)C3(Cl)C(Cl)=C(Cl)C2(Cl)C3(Cl)Cl)c1 (stereo not drawn) | 7.73%
47 | CNS(=O)(=O)c1ccc(OC)c(-c2nnc3c4ccccc4c(C)nn23)c1.Cl | 7.8%
48 | Cc1oc(-c2ccc(Cl)cc2)nc1CN1CCC(C(=O)NCCCN2CCCC2=O)CC1 | -33.9%
49 | CCOC(=O)C1CCCN(C(=O)c2ccc(Cn3c(=S)[nH]c4cc(C(=O)OC)ccc4c3=O)cc2)C1 (stereo not drawn) | 10.6%
50 | Cc1cc(N2CCC(C(=O)NCC3CC3)CC2)nc(-c2ccccc2)n1 | -73.1%
51 | O=C(/C=C/c1ccco1)Nc1ccc(CN2CCOCC2)cc1 | -31.3%
52 | CC1(C)CC(=O)C(CC(=O)N2CCC(Cc3ccccc3)CC2)C(=O)C1 | 34.8%
53 | O=C(/C=C/c1ccc(OCCCF)cc1)N1CCN(Cc2ccccc2)CC1 | -65.6%
54 | CCn1ccnc1CN(C)Cc1cn(-c2ccccc2)nc1-c1ccc(OC)cc1F | -44.9%
55 | CCOC(=O)N1CCN(CC(O)COc2cc(C)ccc2C(C)C)CC1.Cl (stereo not drawn) | -26.8%
56 | C=CCOc1ccc(/C=C/C(C)=N\O)cc1 | 4.84%
57 | Cc1ccc(CC2CC(=O)N(CCc3ccc4c(c3)OCO4)C2=O)cc1 (stereo not drawn) | 3.17%
